This is part of a sample that, as a whole, favours compounds with a hit. Of some 83,000 tested, about 20% had one in any assay.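 Step 1: grow cells in 96-well plates. Step 2: add test compound at a single concentration. Step 3: incubate 48 h. Step 4: record percent growth.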 Values without a mark were called inactive. Active and inactive are the calls of the source. The calls were made as follows: active = growth percent below 10; inactive = the rest.
Columns and labels:
Assay in all cases: NCI-60 one-dose screen, 48 h (100 = growth as untreated, 0 = no growth, -100 = all killed)
Conditions in all cases: 10 µM unless noted
[1] = tested on: NCI-H23 lung
[2] = tested on: NCI-H226 lung
[3] = tested on: NCI-H322M lung
[4] = tested on: HOP-62 NSCLC
[5] = tested on: NCI-H460 lung
[6] = tested on: HOP-92 NSCLC
[7] = tested on: NCI-H522 lung
[8] = tested on: A549/ATCC NSCLC
[9] = tested on: 786-0 renal
[10] = tested on: COLO 205 colon

SMILES	growth [1]	growth [2]	growth [3]	growth [4]	growth [5]	growth [6]	growth [7]	growth [8]	growth [9]	growth [10]
Clc1ccc(C2CC(c3cccc(Nc4ccncc4)c3)=NN2c2ccccc2)cc1 (stereo not given)	84.3%	93.1%	69.7%	0.979% (active)	-70.5% (active)	55.8%	-39.1% (active)	27.3%	-94.3% (active)	-63.6% (active)
CC(C)C1C2=C(NCCN1C(=O)Cc1ccccc1)C(C)(C)N(Cc1ccccc1)C2=O (stereo not given)	97.4%	104%	99.2%	91.9%	104%	93.6%	93.6%	100%	97.3%	100%
Cc1[nH]n(-c2cccc(Cl)c2)c(=O)c1/C=C1\C=Nc2ccc(Br)cc21	31.7%	69.1%	54.9%	-16.4% (active)	-72.9% (active)	-16.9% (active)	29.2%	-8.71% (active)	-4.37% (active)	7.07% (active)
COc1cc2nc(-c3ccc(C(F)(F)F)cc3)cc(OCCCN3CCC(O)CC3)c2cc1OC	57.9%	-9.29% (active)	61.1%	45.3%	16.5%	19.9%	10.5%	27.7%	42.7%	26.5%
CCOC(=O)N1CCc2c(sc3nc4nc[nH]n4c(=O)c23)C1	95%	82.4%	109%	86.6%	109%	93.8%	85.2%	100%	99.6%	102%
CN1CCN(CCCOc2ccc3ncnc(Nc4ccc(Oc5cccc(C(F)(F)F)c5)c(Cl)c4)c3c2)CC1	44.4%	85.6%	11.3%	1.07% (active)	-66.9% (active)	29.4%	-3.31% (active)	21.5%	-81% (active)	-51.8% (active)
NC(=S)N/N=C(\c1ccc(Cl)cc1)C1CC1	89.7%	74.7%	88%	80.1%	102%	97.2%	97.3%	92.5%	105%	92.6%
NC(=O)c1cccc(-c2cc(C(N)=O)ccc2Cl)c1	43.3%	69.1%	92.3%	35.9%	98.2%	52%	23.4%	85%	48.7%	33.5%
Cc1cccc(C)c1-c1cc(Cc2ccc(Cl)cc2)c(=O)[nH]n1	84.9%	97.3%	111%	99.4%	109%	78.6%	95.3%	37%	104%	108%
Cc1ccc(S(=O)(=O)Nc2ccc(Cl)cc2)cc1	91.6%	96.6%	94%	98.4%	105%	86.9%	104%	94%	100%	111%
Cc1cccc(Oc2ccc(Nc3ncnc4ccc(NC(=O)CNCCO)cc34)cc2Cl)c1	85.1%	96.7%	18.9%	78.2%	39.2%	30.4%	31.6%	52.8%	55.7%	56.2%
c1ccc2c(-c3c4ccsc4cc4[nH]c5ccccc5c34)c[nH]c2c1	51.6%	67.9%	69.6%	39.7%	11.6%	63.1%	22.7%	39.2%	27.9%	58.4%
O=S(=O)(NCCCNc1nccc(-c2c(-c3ccc(F)c(O)c3)nc3sccn23)n1)c1ccc(F)cc1	2.45% (active)	11%	5.97% (active)	19.9%	6.31% (active)	6.16% (active)	-9.08% (active)	10.2%	14.1%	11.5%
COc1cc(C2CC(c3cccc(Nc4ccncc4)c3)=NN2C(C)=O)cc(OC)c1OC (stereo not given)	104%	96.8%	102%	91.1%	103%	70.1%	77.9%	98.5%	88%	95%
COc1cc(-c2nc3sccn3c2-c2ccnc(NCCNS(=O)(=O)c3ccc(F)cc3)n2)ccc1F	13%	3.23% (active)	29.7%	32.3%	13.6%	18.8%	-6.6% (active)	5.95% (active)	30.9%	5.45% (active)
COc1cc2nc(-c3ccc(C(F)(F)F)cc3)cc(OCCN3CCC(O)CC3)c2cc1OC	88.9%	56.3%	68.8%	67.8%	44.5%	71.2%	79.6%	79.2%	78.7%	35.7%
CC[C@@]12C=CCN3CC[C@]4(c5cc(NC(=O)COc6cc(OCC(=O)Nc7cc8c(cc7OC)N(C)[C@H]7[C@@](O)(C(=O)OC)[C@H](OC(C)=O)[C@]9(CC)C=CCN%10CC[C@]87[C@@H]%109)cc7oc(-c8ccccc8)cc(=O)c67)c(OC)cc5N(C)[C@@H]4[C@](O)(C(=O)OC)[C@H]1OC(C)=O)[C@H]32	0.327% (active)	23.7%	45.9%	17.3%	0.985% (active)	33.9%	-27.7% (active)	51.7%	41.4%	40.2%
N#Cc1cc(-c2nc3ccccc3s2)c(=O)n(NS(=O)(=O)c2ccc(Cl)cc2)c1N	94.9%	80.8%	102%	89.6%	105%	98.6%	96.3%	117%	105%	122%
COc1ccc(Cn2nc(-c3cc(OC)c(OC)c(OC)c3)c3c2CCc2cnoc2-3)cc1OC	62.4%	84.5%	75.9%	57.2%	55.1%	33.3%	15.2%	52.2%	66.5%	74.4%
O=CNc1cc(Cl)cc(Cl)c1	102%	102%	104%	102%	104%	106%	95.4%	102%	104%	107%
Nc1nc(SN=Nc2ccc(S(N)(=O)=O)cc2)c2[nH]cnc2n1	8.88% (active)	37.3%	56.4%	19.8%	4.68% (active)	-6.95% (active)	-9.91% (active)	24.1%	15.7%	-30.6% (active)
C=C1C(=O)O[C@H]2[C@H]1CC/C(CNC(=O)/C=C/c1ccccc1F)=C\CC[C@@]1(C)O[C@@H]21	64.8%	71.9%	73.9%	74.5%	56.2%	-28.2% (active)	-73.5% (active)	52.9%	-58.4% (active)	-45% (active)

SMILES	growth [1]	growth [2]	growth [3]	growth [4]	growth [5]	growth [6]	growth [7]	growth [8]	growth [9]	growth [10]
COc1ccc(/C(=C\c2ccccc2)C(=O)O)cc1OC	93.6%	83.5%	98%	2.18% (active)	101%	97.9%	101%	102%	104%	100%
COc1ccc(C(O)c2cc3c(N)c(C(=O)Nc4cccc(OC)c4)sc3nc2C)cc1 (stereo not given)	30%	45.9%	38.8%	26.5%	1.65% (active)	37%	-27.4% (active)	9.44% (active)	33.9%	-42.8% (active)
COc1ccc(C(O)c2cc3c(N)c(C(=O)Nc4ccc(Br)cc4)sc3nc2C)cc1 (stereo not given)	38.1%	42.4%	39.4%	23%	6.2% (active)	44.1%	6.85% (active)	24.3%	50.3%	11.3%
CC(=O)c1cc2c(N)c(C(=O)Nc3cncc4ccccc34)sc2nc1C	101%	105%	113%	93.5%	110%	98.6%	92.1%	106%	98.4%	121%
CNC(=O)NCC1OC(n2cnc3c(NC(=O)Nc4ccccc4)ncnc32)C(O[Si](C)(C)C(C)(C)C)C1O[Si](C)(C)C(C)(C)C (stereo not given)	36.3%	49%	87.3%	61.7%	-6.74% (active)	-2.68% (active)	46.2%	23%	16.5%	-100% (active)
COc1cc2nc(-c3ccc(-c4nn[nH]n4)cc3)[nH]c(=O)c2cc1OC	93.7%	106%	176%	99.3%	115%	132%	96.1%	30.5%	104%	117%
C/C(=C(/c1ccccc1)c1ccc(OCC(O)CNCCN2CCOCC2)cc1)c1ccccc1 (stereo not given)	83.2%	96.1%	72.7%	54.9%	17.6%	59.1%	44.6%	70.8%	97.6%	-64.5% (active)
COc1ccc(C2=C(c3ccccc3)c3ccc(OC(C)=O)cc3OC2(C)C)cc1	79.8%	86.3%	102%	107%	84.8%	81.1%	88.8%	87.7%	101%	108%
O=C(N/N=C/c1cccnc1)c1ccccc1Nc1cccc(C(F)(F)F)c1	94.2%	109%	85.6%	77.5%	102%	72%	81.8%	42.4%	83.7%	105%
CCN1C(=O)/C(=c2\sc3n(c2=O)NC2C(N=3)N(CC)C(=O)N2CC)c2ccccc21 (stereo not given)	38.5%	102%	47%	43.1%	18%	21.6%	15%	38.9%	38.2%	14.8%
COc1ccc(-c2nc(N/N=C/c3c[nH]c4ccccc34)nc(N3CCOCC3)c2C#N)cc1	111%	105%	94.1%	105%	82.8%	69.1%	99.7%	92.4%	45.9%	78.5%
Cc1c2c(cc[n+]1Cc1ccccc1)c1ccc(OCC3CCCCC3)cc1n2CC1CCCCC1	-76.7% (active)	-89.1% (active)	-83.2% (active)	-95% (active)	-93.4% (active)	-85.6% (active)	-84.5% (active)	-93.1% (active)	-91.3% (active)	-95.2% (active)
N/C(=N\N=C\c1cc2ccccc2s1)N/N=C/c1cc2ccccc2s1	103%	99.5%	108%	110%	102%	97%	91.8%	106%	5.55% (active)	112%
CCN1C(=O)N(CC)C2NC(SC)=NC21 (stereo not given)	98%	94.3%	92.3%	91.8%	103%	108%	102%	103%	102%	103%
CCCCCCCCCCCCCCCC(=O)OC[C@@]1(O)C[C@@]23CC[C@@H]4C(C)(C)CCC[C@@]4(C)[C@@H]2CC[C@H]1C3	102%	98.3%	114%	106%	98.4%	117%	89.3%	103%	27.9%	112%
COc1cccc(NC(=O)c2cccc(-c3cc(=O)c4c(OC)c(OC)c(OC)cc4o3)c2)c1	63.1%	63.3%	80.1%	59.5%	60.1%	41.9%	46.6%	62.8%	68.9%	68.3%
CC1(C)[C@H](O)CC[C@]2(C)[C@@H]1CC[C@@]13C[C@@H](CC[C@H]12)[C@@](O)(CO)C3	105%	99.7%	113%	103%	104%	126%	92.1%	107%	-45% (active)	119%
CCCC/C(=N\N=C(N)N)c1ccc(F)cc1	34.9%	31.6%	61.5%	27.9%	16.2%	31.4%	10.2%	31.8%	26.8%	8.47% (active)
CC(C)Cc1ccc(C(C)C(=O)NCc2c[nH]c3ccc(Cl)cc23)cc1 (stereo not given)	98%	92.3%	99.7%	99.7%	99.7%	79.8%	87.2%	89%	95.8%	107%
COc1ccc(C(O)c2cc3c(N)c(C(=O)Nc4cccc(Br)c4C)sc3nc2C)cc1 (stereo not given)	32.1%	56.9%	46.1%	36.5%	-2.32% (active)	61.5%	-32.7% (active)	20.5%	37.6%	-7.14% (active)
Cn1c(=O)c2[nH]c(CCCc3nc4c([nH]3)c(=O)n(C)c(=O)n4C)nc2n(C)c1=O	117%	105%	114%	97.4%	105%	101%	112%	105%	107%	111%

— PubChem BioAssay (NCI)
